# Source: PubChem BioAssay AID1159580 (chemical genetic matrix, 2015)
# Values joined by “and” are separate entries in the source; they are usually repeats but may differ in a detail not shown here. Equal values may be shown once. About 2,000 (36%) of roughly 5,500 compounds were called active. Roughly 18% stayed inconclusive and do not appear here. This is one part of the list. Values without a mark were called inactive. Cut-off read from the data, not from the text of the source: active = normalized growth mostly below about 0.91 (no sharp cut-off); inconclusive = no clear call, values can overlap the other calls; inactive = mostly above about 0.92.
# Test: chemical genetic growth profiling, strain panel (AID 1159580);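 note: tested at 20 µM; growth read once vehicle control cultures reached saturation at 30 °C; 1 = growth at the plate median or of vehicle wells; lower values mean less growth of the strain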
# Settings: S. cerevisiae deletion strains, growth OD
structure (smiles),measurement,setting,value
COC(=O)Nc1nc2ccc(Sc3ccccc3)cc2[nH]1,normalized growth,"locus YAL013W, strain DEP1, stronger effect = lower value",1
same,normalized growth,"locus YAL021C, strain ccr4, stronger effect = lower value",1.01
same,normalized growth,"locus YAL026C, strain drs2, stronger effect = lower value",1
same,normalized growth,"locus YAL030W, strain snc1, stronger effect = lower value",0.986
same,normalized growth,"locus YBL061C, strain skt5, stronger effect = lower value",0.986
same,normalized growth,"locus YBR009C, strain hhf1, stronger effect = lower value",0.993
same,normalized growth,"locus YBR021W, strain FUR4, stronger effect = lower value",1.02
same,normalized growth,"locus YBR023C, strain chs3, stronger effect = lower value",0.989
same,normalized growth,"locus YBR171W, strain sec66, stronger effect = lower value",0.987
same,normalized growth,"locus YBR229C, strain ROT2, stronger effect = lower value",0.997
same,normalized growth,"locus YBR231C, strain swc5, stronger effect = lower value",0.753 (active)
same,normalized growth,"locus YBR279W, strain paf1, stronger effect = lower value",0.985
same,normalized growth,"locus YCL011C, strain gbp2, stronger effect = lower value",0.991
same,normalized growth,"locus YCL016C, strain dcc1, stronger effect = lower value",1
same,normalized growth,"locus YCL029C, strain bik1, stronger effect = lower value",0.826 (active)
same,normalized growth,"locus YCL061C, strain MRC1, stronger effect = lower value",1.01
same,normalized growth,"locus YCL069W, strain vba3, stronger effect = lower value",0.99
same,normalized growth,"locus YCR088W, strain abp1, stronger effect = lower value",0.996
same,normalized growth,"locus YDL005C, strain med2, stronger effect = lower value",0.987
same,normalized growth,"locus YDL035C, strain GPR1, stronger effect = lower value",0.98
same,normalized growth,"locus YDL040C, strain nat1, stronger effect = lower value",1.01
same,normalized growth,"locus YDL074C, strain BRE1, stronger effect = lower value",0.994
same,normalized growth,"locus YDL101C, strain DUN1, stronger effect = lower value",1.02
same,normalized growth,"locus YDL134C, strain PPH21, stronger effect = lower value",1.01
same,normalized growth,"locus YDL185W, strain tfp1, stronger effect = lower value",0.986
same,normalized growth,"locus YDL192W, strain arf1, stronger effect = lower value",1
same,normalized growth,"locus YDR001C, strain nth1, stronger effect = lower value",0.996
same,normalized growth,"locus YDR069C, strain doa4, stronger effect = lower value",0.984
same,normalized growth,"locus YDR101C, strain arx1, stronger effect = lower value",0.99
same,normalized growth,"locus YDR137W, strain rgp1, stronger effect = lower value",0.965
same,normalized growth,"locus YDR150W, strain NUM1, stronger effect = lower value",0.975
same,normalized growth,"locus YDR159W, strain sac3, stronger effect = lower value",0.99
same,normalized growth,"locus YDR162C, strain NBP2, stronger effect = lower value",1
same,normalized growth,"locus YDR195W, strain ref2",1.04
same,normalized growth,"locus YDR297W, strain sur2, stronger effect = lower value",0.97
same,normalized growth,"locus YDR318W, strain mcm21, stronger effect = lower value",1.01
same,normalized growth,"locus YDR334W, strain swr1, stronger effect = lower value",0.788 (active)
same,normalized growth,"locus YDR335W, strain msn5, stronger effect = lower value",1
same,normalized growth,"locus YDR388W, stronger effect = lower value",1
same,normalized growth,"locus YDR392W, strain spt3, stronger effect = lower value",0.993
same,normalized growth,"locus YDR502C, strain sam2, stronger effect = lower value",0.98
same,normalized growth,"locus YEL003W, strain gim4, stronger effect = lower value",0.206 (active)
same,normalized growth,"locus YEL037C, strain rad23, stronger effect = lower value",1
same,normalized growth,"locus YEL061C, strain CIN8 (second series), stronger effect = lower value",0.999
same,normalized growth,"locus YEL061C, strain CIN8, stronger effect = lower value",0.995
same,normalized growth,"locus YER015W, strain faa2, stronger effect = lower value",0.988
same,normalized growth,"locus YER016W, strain bim1, stronger effect = lower value",0.985
same,normalized growth,"locus YER110C, stronger effect = lower value",0.995
same,normalized growth,"locus YER111C, strain swi4, stronger effect = lower value",0.992
same,normalized growth,"locus YER155C, strain BEM2 (second series), stronger effect = lower value",0.978
same,normalized growth,"locus YER155C, strain BEM2, stronger effect = lower value",1
same,normalized growth,"locus YER167W, strain BCK2, stronger effect = lower value",0.991
same,normalized growth,"locus YFR010W, strain ubp6, stronger effect = lower value",0.995
same,normalized growth,"locus YGL078C, strain dbp3, stronger effect = lower value",0.99
same,normalized growth,"locus YGL086W, strain mad1, stronger effect = lower value",0.955
same,normalized growth,"locus YGL167C, strain pmr1, stronger effect = lower value",0.98
same,normalized growth,"locus YGL173C, strain kem1, stronger effect = lower value",0.991
same,normalized growth,"locus YGL227W, strain vid30, stronger effect = lower value",0.993
same,normalized growth,"locus YGL240W, strain doc1, stronger effect = lower value",0.987
same,normalized growth,"locus YGL248W, strain PDE1, stronger effect = lower value",1
same,normalized growth,"locus YGL253W, strain hxk2, stronger effect = lower value",1
same,normalized growth,"locus YGR078C, strain PAC10, stronger effect = lower value",0.0823 (active)
same,normalized growth,"locus YGR135W, strain pre9, stronger effect = lower value",0.99
same,normalized growth,"locus YGR229C, strain SMI1, stronger effect = lower value",0.941
same,normalized growth,"locus YGR252W, strain gcn5, stronger effect = lower value",0.895
same,normalized growth,"locus YHR013C, strain ard1, stronger effect = lower value",0.969
same,normalized growth,"locus YHR027C, strain rpn1, stronger effect = lower value",0.998
same,normalized growth,"locus YHR030C, strain SLT2, stronger effect = lower value",0.995 and 0.963
same,normalized growth,"locus YHR079C, strain IRE1 (second series), stronger effect = lower value",1.01
same,normalized growth,"locus YHR079C, strain IRE1, stronger effect = lower value",0.964
same,normalized growth,"locus YHR094C, strain hxt1, stronger effect = lower value",1
same,normalized growth,"locus YHR129C, strain ARP1, stronger effect = lower value",1.01
same,normalized growth,"locus YHR142W, strain chs7, stronger effect = lower value",0.989
same,normalized growth,"locus YHR200W, strain rpn10, stronger effect = lower value",0.984
same,normalized growth,"locus YIL066C, strain RNR3, stronger effect = lower value",0.997
same,normalized growth,"locus YIL073C, strain SPO22, stronger effect = lower value",0.998
same,normalized growth,"locus YIL125W, strain kgd1, stronger effect = lower value",0.99
same,normalized growth,"locus YIR030C, strain dcg1, stronger effect = lower value",1
same,normalized growth,"locus YJL092W, strain hpr5, stronger effect = lower value",1
same,normalized growth,"locus YJL095W, strain BCK1 (second series), stronger effect = lower value",0.985
same,normalized growth,"locus YJL095W, strain BCK1, stronger effect = lower value",1.03 and 0.949
same,normalized growth,"locus YJL115W, strain asf1, stronger effect = lower value",1.01
same,normalized growth,"locus YJL129C, strain trk1, stronger effect = lower value",0.976
same,normalized growth,"locus YJL134W, strain LCB3, stronger effect = lower value",1
same,normalized growth,"locus YJL154C, strain vps35, stronger effect = lower value",0.993
same,normalized growth,"locus YJL164C, strain tpk1, stronger effect = lower value",1
same,normalized growth,"locus YJL166W, strain qcr8, stronger effect = lower value",0.972
same,normalized growth,"locus YJL168C, strain set2, stronger effect = lower value",1
same,normalized growth,"locus YJL187C, strain SWE1 (second series), stronger effect = lower value",1.01
same,normalized growth,"locus YJR043C, strain POL32, stronger effect = lower value",0.988
same,normalized growth,"locus YJR066W, strain TOR1, stronger effect = lower value",0.872
